Source: PubChem
Tau ThT inhib: inhibitors of human tau fibril formation, thioflavin T binding; Potency, µM (top dose mostly 57.4 µM), actives largely listed as inhibitors; P10636; actives 2.1% (n = 270,000); recombinant tau K18 P301L, heparin-induced fibrillization, ThT fluorescence; also: nearly all actives have a fitted effect of over 55% in size
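K18 P301L tau (15 uM + 0.24 uM Alexa 594-tagged), heparin 20 uM, NaOAc pH 7, 6 h 37 C; ThT 30 uM, 1 h RT, ex 450/em 510 nm.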
ALDH1A1 block: blocks purified human ALDH1A1 activity | Purified ALDH1A1, NADH fluorescence, propionaldehyde substrate | Potency, µM (highest dose often 75.3 µM), hits mostly inhibitors | actives 7.3% (n = 220,000) | P00352; active = well fitted inhibition curve with a large enough effect, not every such curve was filed as active; inconclusive = small, poorly fitted or top-dose-only effect, or another doubt; inactive = no such curve, though single readings can be large or run the other way
Target sequence (P00352 whole entry, looked up): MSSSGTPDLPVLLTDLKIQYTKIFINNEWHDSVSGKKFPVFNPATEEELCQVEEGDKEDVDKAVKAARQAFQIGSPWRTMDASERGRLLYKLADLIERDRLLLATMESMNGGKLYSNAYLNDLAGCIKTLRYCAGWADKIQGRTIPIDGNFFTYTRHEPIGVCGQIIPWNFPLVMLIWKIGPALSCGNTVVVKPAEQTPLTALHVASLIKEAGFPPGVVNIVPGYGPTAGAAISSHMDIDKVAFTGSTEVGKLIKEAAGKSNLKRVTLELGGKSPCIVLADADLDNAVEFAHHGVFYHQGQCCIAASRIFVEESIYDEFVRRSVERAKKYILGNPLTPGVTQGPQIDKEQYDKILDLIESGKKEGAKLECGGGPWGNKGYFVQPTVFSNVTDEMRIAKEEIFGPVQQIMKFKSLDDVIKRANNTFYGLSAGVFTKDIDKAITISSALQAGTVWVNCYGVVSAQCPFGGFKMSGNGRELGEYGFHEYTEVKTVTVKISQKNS
NPSR antagonist: blocks cAMP signaling of the human neuropeptide S receptor; actives 1% (n = 220,000); Q6W5P4; CHO-NPSR cells, cAMP TR-FRET, antagonist mode; AID 1461; Potency, µM (series often up to 38.3 µM), most hits filed as inhibitors; also: nearly all actives have a fitted effect of over 50% in size
HPGD block: blocks human HPGD enzyme activity | P15428 | purified HPGD, NADH fluorescence kinetic, PGE2 substrate | Potency, µM, actives largely listed as inhibitors | actives 4.3% (n = 150,000) | AID 894; active = well fitted inhibition curve with a large enough effect, not every such curve was filed as active; inconclusive = small, poorly fitted or top-dose-only effect, or another doubt; inactive = no such curve, though single readings can be large or run the other way
Target sequence (P15428 whole entry, looked up): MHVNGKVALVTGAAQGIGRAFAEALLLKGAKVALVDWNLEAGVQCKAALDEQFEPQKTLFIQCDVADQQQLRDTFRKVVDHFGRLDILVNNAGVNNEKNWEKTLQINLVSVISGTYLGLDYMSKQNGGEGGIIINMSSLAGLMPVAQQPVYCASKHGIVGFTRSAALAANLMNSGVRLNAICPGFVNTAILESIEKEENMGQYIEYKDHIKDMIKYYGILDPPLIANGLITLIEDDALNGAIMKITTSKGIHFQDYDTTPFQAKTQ
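20 nM HPGD preincubated 15 min at room temperature with compound in 50 mM Tris-HCl pH 8, 0.01% Tween 20. Started with 1 mM NAD+ and 30 uM prostaglandin E2; NADH fluorescence (360/450 nm) read 5 times over 30-s intervals, last minus first.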
Tau fluor cs: counter-screen for tau fibril formation inhibitors | tau K18 P301L (four-repeat tau fragment) Alexa594 fluorescence, heparin fibrillization | Potency, µM (highest dose often 57.7 µM) | actives 0.93% (n = 280,000) | AID 1463; also: nearly all actives have a fitted effect of over 55% in size
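Human K18 P301L tau (15 uM unlabeled plus 0.24 uM Alexa 594-labeled, final) in 100 mM sodium acetate pH 7 was mixed with compound and 20 uM heparin and incubated 6 hr at 37 C.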
Tau FP inhib: blocks human tau fibril formation measured by polarization; K18 P301L tau heparin fibrillization, Alexa594 FP, 6 h; actives 0.39% (n = 280,000); Potency, µM (titrated, usually from 57.7 µM), most hits filed as inhibitors; P10636; AID 1468; also: nearly all actives have a fitted effect of over 55% in size
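Human tau K18 […] P301L fragment, 15 uM unlabeled plus 0.24 uM Alexa 594-labeled tau (final), with compound and 20 uM heparin in 100 mM sodium acetate pH 7; 6 hr at 37 C, then Alexa 594 FP read.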
Of the large screens only hits and unclear results are named; the others gave an inactive call; [ ] = remark or other dose. Compounds with a hit are over-represented: about 9.5% of the library has one in this group of screens. Unless noted, calls follow the shape of the dose curve; as a rule, active = well fitted curve in the direction sought with a large enough effect; inconclusive = small, poorly fitted or top-dose-only effect, or another doubt; inactive = no such curve, though single readings can be large; an effect the other way counts as inactive or inconclusive.

O=C(COc1cccc(Br)c1)N/N=C1\CCSC1	Tau ThT inhib inconclusive, ALDH1A1 block 4.5µM (no result: HPGD block)
O=C(N=C1c2ccccc2CN1c1ccc(F)cc1)c1ccc(Cl)nc1	Tau ThT inhib inconclusive, ALDH1A1 block 28µM
Cc1cc(NC(=S)NC(=O)/C=C/c2ccc(S(=O)(=O)N3CCOCC3)cc2)ccc1Br	Tau ThT inhib inconclusive, Tau FP inhib inconclusive (no result: HPGD block)
Cc1cc(=O)[nH]c(N/N=C/c2c(C)nn(-c3ccc(F)cc3)c2Cl)n1	Tau ThT inhib inconclusive, ALDH1A1 block 6.3µM (no result: HPGD block)
Cn1ncc(SCc2ccccc2)c(Cl)c1=O	Tau ThT inhib inconclusive (no result: HPGD block)
c1ccc2c(c1)nnn2CN1CCOCC1	none (no result: Tau ThT inhib, NPSR antagonist, Tau fluor cs, Tau FP inhib)
COCCNC(=O)CSc1nc(-c2ccc(C)cc2)[nH]c1-c1ccc(OC)cc1	Tau FP inhib inconclusive (no result: ALDH1A1 block, NPSR antagonist, HPGD block)
CCOC(=O)OCC1OC(C#Cc2ccc(F)cc2F)C=CC1OC(=O)OCC (stereo not given)	none (no result: NPSR antagonist, HPGD block)
CN(C)C(=S)c1ccc(N(C)C)cc1	ALDH1A1 block 0.79µM (no result: HPGD block)
Cc1cc(-c2cc(C)c(O)c(C(C)(C)C)c2)cc(C(C)(C)C)c1O	none (no result: Tau ThT inhib, NPSR antagonist, Tau fluor cs, Tau FP inhib)
CCN(CC)c1nc(N)c2c(N)nc3c(c2c1C#N)CC(c1ccccc1)O3 (stereo not given)	Tau ThT inhib inconclusive, ALDH1A1 block inconclusive, NPSR antagonist inconclusive, HPGD block inconclusive, Tau fluor cs 32µM[quencher]
Cc1[nH]nc(SCC(=O)N2CCC(C)CC2)c1[N+](=O)[O-]	Tau ThT inhib inconclusive, ALDH1A1 block 10µM, HPGD block 6.31µM
CCOc1ccccc1/C=C(/NC(=O)c1ccccc1)C(=O)NC(C)c1ccccc1 (stereo not given)	ALDH1A1 block inconclusive
COc1cccc(OCCNc2cc(N3CCOCC3)ccc2[N+](=O)[O-])c1	Tau ThT inhib 11µM, Tau fluor cs inconclusive
COc1ccccc1C1Nc2cccc3cccc(c23)N1	Tau ThT inhib 22µM, ALDH1A1 block inconclusive, HPGD block inconclusive, Tau fluor cs inconclusive
Cc1c(NC(=O)CNCc2ccc3c(c2)OCO3)c(=O)n(-c2ccccc2)n1C	none (no result: ALDH1A1 block, HPGD block)
O=C(Nc1nc(-c2ccccn2)cs1)c1ccc2c(c1)OCCO2	Tau ThT inhib inconclusive, Tau fluor cs inconclusive, Tau FP inhib inconclusive (no result: HPGD block)
Cc1cc(C)c(S(=O)(=O)Nc2cc(SCC(=O)O)c(O)c3ccccc23)cc1C	Tau ThT inhib 13µM, ALDH1A1 block inconclusive, HPGD block 1.1µM, Tau fluor cs inconclusive, Tau FP inhib 25µM
CC1(C)Cc2ccccc2-c2nnnn21	ALDH1A1 block 11µM
Cc1c(Cl)cccc1NS(=O)(=O)c1ccc(-c2cnc(C3CC3)o2)cc1	Tau fluor cs inconclusive (no result: ALDH1A1 block, NPSR antagonist, HPGD block)
Cc1ccc(NC2CC(=O)N(c3ccc(C)cc3)C2=O)cc1 (stereo not given)	Tau ThT inhib inconclusive
NCC12CC3CC(C1)CC(c1ccc(Cl)cc1)(C3)C2	none (no result: HPGD block)
Cc1cc(C)c2[nH]c(=O)c(CN(Cc3ccc4c(c3)OCO4)Cc3nnnn3C3CCCC3)cc2c1	ALDH1A1 block inconclusive, NPSR antagonist inconclusive
CCc1cccc(N(CC(=O)NCc2ccc(F)cc2)C(=O)c2csnn2)c1	none (no result: HPGD block)
O=C(Nc1cccc(NC(=O)c2ccc(-c3ccc(Br)cc3)o2)c1)c1ccco1	Tau ThT inhib inconclusive, ALDH1A1 block inconclusive, NPSR antagonist inconclusive, HPGD block inconclusive, Tau fluor cs inconclusive
O=C(CSc1nc2ccc(Nc3nc(N4CCOCC4)nc(N4CCOCC4)n3)cc2s1)N1CCOCC1	HPGD block 22µM
C=C1C(=O)O[C@@H]2C[C@@H](C)[C@@H]3C=CC(=O)[C@@]3(C)[C@@H](OC(C)=O)[C@H]12	Tau ThT inhib 4µM, Tau FP inhib inconclusive (no result: ALDH1A1 block, HPGD block)
COc1ccc2cc(CN(CC3CCCO3)S(=O)(=O)c3ccc(C(C)=O)cc3)c(=O)[nH]c2c1 (stereo not given)	ALDH1A1 block inconclusive
CC1=N[C@@](C)(COC(=O)[C@]2(C)N[C@](C)(CO)CO2)COC1=O	none (no result: Tau ThT inhib, NPSR antagonist, Tau fluor cs, Tau FP inhib)
COc1ccc(CCNC(=O)COC(=O)C23CC4CC(CC(C4)C2)C3)cc1	ALDH1A1 block 22µM
COc1ccc(NC(=O)CSc2nc(-c3ccccc3)[nH]c2-c2ccccc2)cc1OC	Tau ThT inhib inconclusive, Tau fluor cs 16µM[quencher] (no result: ALDH1A1 block, NPSR antagonist, HPGD block)
O=Cc1ccc(CO)o1	ALDH1A1 block inconclusive (no result: Tau ThT inhib, NPSR antagonist, Tau fluor cs, Tau FP inhib)
CCN1/C(=C\C=C2\C(=O)N(C)C(=S)N2C)Sc2ccccc21	Tau ThT inhib 2µM, ALDH1A1 block inconclusive (no result: HPGD block)
CCOC(=O)C1(CC2CCCCO2)CCN(C(=O)Nc2ccc(C)c(C)c2)CC1 (stereo not given)	none (no result: HPGD block)
O=C(/C(=C/O)N=Nc1ccccc1)c1ccncc1	Tau ThT inhib 14µM, ALDH1A1 block 1.3µM, NPSR antagonist inconclusive
Cc1nc(S/C(=C/c2ccc(-c3cc(Cl)ccc3C)o2)C(=O)O)n[nH]1	Tau ThT inhib 11µM (no result: ALDH1A1 block, HPGD block)
COc1ccc(C(=S)N2CCCC2)cc1OC	none
COc1cc(C=O)ccc1OCc1ccc(Cl)nc1	Tau ThT inhib inconclusive, ALDH1A1 block 5µM (no result: HPGD block)
CCN(CC)CC(=O)NCc1cc(-c2ccc(OC)cc2)no1	HPGD block 1.26µM
NC(C(=O)NC1C(=O)N2C(C(=O)O)=C(Cl)CSC12)c1ccccc1 (stereo not given)	Tau ThT inhib 14µM, ALDH1A1 block 16µM, HPGD block inconclusive, Tau FP inhib inconclusive (no result: NPSR antagonist)
COc1cccc(CN(CC2CCCO2)S(=O)(=O)c2ccc(S(=O)(=O)N(C)C)cc2)c1 (stereo not given)	ALDH1A1 block 2.8µM
COc1cc(OC)cc(C(=O)N2CCCc3ccccc32)c1	none
CN(C)c1ccc(C2N3CC4(C)CN2CC(C)(C3)C4O)cc1 (stereo not given)	ALDH1A1 block 0.89µM
FC(F)(F)c1ccccc1-c1cc(NCc2cccs2)ncn1	none (no result: Tau ThT inhib, NPSR antagonist, HPGD block, Tau fluor cs, Tau FP inhib)
COC(=O)c1ccc(COc2ccccc2/C=C(\C#N)C(=O)Nc2ccc(C)cc2)cc1	none
CCOC(=O)c1c(NC(=O)CCC(=O)O)sc2c1CCCCC2	ALDH1A1 block 8.9µM, HPGD block 8.9µM
CC1CCN(C(=O)/C=C/c2ccc(C(C)(C)C)cc2)CC1	HPGD block 16µM
O=c1/c(=C/c2ccccn2)sc2nc3ccccc3n12	Tau ThT inhib inconclusive, Tau FP inhib inconclusive
NC(=S)NCCC[C@H](N)C(=O)O	ALDH1A1 block inconclusive (no result: NPSR antagonist, HPGD block)
CCC(C)NC(=S)N1CCN(C)CC1 (stereo not given)	ALDH1A1 block 22µM (no result: HPGD block)
COC(=O)[C@@H]1CC[C@H](C)[C@@H](c2ccc(C)cc2)N1C(=O)c1ccc(/C=N\O[C@@H](C)CN2CCCCc3nc(C)c(C)cc32)cc1	none (no result: NPSR antagonist, HPGD block)
CN(C)CCCNCCCNC(=O)c1ccncc1	none
